# KB-3-1 tox: KB-3-1 parental cell cytotoxicity; KB-3-1 viability, CellTiter-Glo ATP luminescence, 72 h; Potency, µM (highest dose often 46.1 µM), actives largely listed as cytotoxic; actives 1.4% (n = 400,000); note: nearly all actives have a fitted effect of over 60% in size
#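 Using CellTiter-Glo luminescence, growth of non-resistant KB-3-1 adenocarcinoma cells is assessed 72 h after pin-tool compound addition at 37 °C. Normalized responses across the concentration series yield fitted curves.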
# HT1080 IDH1KD tx: kills HT-1080 cells with IDH1 knockdown; HT-1080 IDH1 knockdown viability, ATP luminescence, 48 h; Potency, µM (top dose mostly 46.1 µM), without a hit: at the top dose activity, negative = toxicity, actives largely listed as cytotoxic; actives 2% (n = 360,000); AID 686971;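 note: 0% = DMSO wells and -100% = cell-free medium wells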
#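 Assay cells: HT-1080 with IDH1 knockdown, 750 per well, RPMI/5% FBS. Exposure: 48 h at 37 °C following 2 h pre-incubation. Read: CellTiter-Glo luminescence; fitted concentration-response, curve class assigned.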
# KB-V1 cytotox: KB-V1 MDR subline cytotoxicity | KB-V1 MDR cells viability, CellTiter-Glo, 72 h | Potency, µM (titrated, usually from 46.1 µM), hits mostly cytotoxic | actives 3.4% (n = 400,000); note: nearly all actives have a fitted effect of over 60% in size
#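 KB-V1 MDR subline cells in DMEM (phenol-red free, 10% FBS) exposed to compounds in qHTS concentration series for 72 h at 37 degrees C. Viability read by CellTiter-Glo luminescence; concentration-effect curves fitted after normalization and correction.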
# DT40 TDP1 CPT: DT40-hTDP1 cell growth loss with CPT; chicken DT40 Tdp1-/-;hTDP1 cells + 20 nM CPT, ATP luminescence, 48 h; Potency, µM (highest dose often 46.2 µM), for the others: at the highest dose activity change, negative = growth inhibition, most hits filed as inhibitors; actives 12% (n = 420,000); note: nearly all actives have a fitted effect of over 55% in size
#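 Chicken DT40 Tdp1-/- cells complemented with human TDP1, 400 cells/well, exposed to compounds plus 20 nM camptothecin for at least 48 h at 37 C; viability read as ATP content by CellTiter-Glo luminescence.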
# TDP1 cell noCPT: qHTS for Inhibitors of human tyrosyl-DNA phosphodiesterase 1 (TDP1): qHTS in cells in absence of CPT. Potency, µM (doses to about 46.2 µM), for inactives: at the highest dose activity change, negative = growth inhibition, actives largely listed as inhibitors. DT40 Tdp1-/- hTDP1 cells, no CPT, ATP luminescence, 48 h. actives 15% (n = 420,000); note: nearly all actives have a fitted effect of over 55% in size
#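 Camptothecin absent (DMSO only). Human TDP1-complemented DT40 knockout cells, 400 cells/well, 37 °C for minimum 48 hr; ATP measured via CellTiter-Glo, 30 min dark incubation, luminescence.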
# HT1080NT lethal: kills 2HG-producing HT-1080-NT fibrosarcoma cells; HT-1080-NT fibrosarcoma viability, CellTiter-Glo ATP luminescence, 48 h; Potency, µM (top dose mostly 46.1 µM), for the others: at the top dose activity, negative = less viability, usual class: cytotoxic; actives 1.6% (n = 360,000);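 note: NT is the 2HG producing partner of a matched IDH1 knockdown line; 0% = DMSO-treated cells and -100% = media-only wells without cells; nearly all actives have a fitted effect of over 55% in size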
#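 Read-out is CellTiter-Glo luminescence after 10 minutes at room temperature, following 48 hours' compound treatment of HT-1080-NT cells (750 cells/well, RPMI, 5% FBS, 37 degrees C).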
# An asterisk follows results filed as active; i = inactive; ? = inconclusive; / = no result given; [ ] = remark or other dose. Shown are actives, neighbours in structure and some others; about 19% of the full set was active somewhere. Calls come from the whole dose curve; as a rule, active = well fitted curve in the direction sought with a large enough effect; inconclusive = small, poorly fitted or top-dose-only effect, or another doubt; inactive = no such curve, though single readings can be large; an effect the other way counts as inactive or inconclusive. Unless noted, % is set by controls: 0 for no effect and ±100 for the full control effect; potency is the fitted concentration of half-maximal effect.
SMILES,KB-3-1 tox,HT1080 IDH1KD tx,KB-V1 cytotox,DT40 TDP1 CPT,TDP1 cell noCPT,HT1080NT lethal
COc1ccc(-c2nc3sc(CCNC(=O)c4cccc(C(F)(F)F)c4)c(C)n3n2)cc1,i,/,i,?,?,/
O=C(O)c1ccccc1C(=O)N1CCN(c2ccccc2)CC1,i,16.7%,?,3.7%,-20.5%,17.4%
CC(C)Cc1nc2sc3c(c2c(=O)n1N)CC(C)(C)OC3,i,3.0%,i,18.4µM*,10.3µM*,12.7%
Cn1nnnc1Sc1ncnc2scc(Br)c12,i,/,i,/,/,/
CCN(CC)CCSc1nnc2c3cc(F)ccc3n(Cc3ccccc3)c2n1,i,?,i,?,?,-9.3%
Cc1cc(C)cc(OCCCn2c(CCNC(=O)C3CCCCC3)nc3ccccc32)c1,/,/,/,11.6µM*,14.6µM*,/
Cc1cccc(-c2nc3c4ccccc4nc(NCc4ccccc4Cl)n3n2)c1,/,/,/,0.8%,-15.5%,/
Cc1ccc(CC(=O)O/N=C(\N)Cc2ccc([N+](=O)[O-])cc2)cc1,i,16.8%,i,7.0%,-27.0%,2.9%
CC(C)(C)S(=O)N1Cc2cc(=O)n(Cc3ccccc3)c(CCO)c2[C@@H]1CCO (some centres undefined),i,9.6%,i,-5.7%,-0.2%,15.6%
CCn1c2ccccc2c2cc(NC(=O)CNCc3ccccc3OC)ccc21,?,6.51µM*,?,5.17µM*,5.8µM*,3.66µM*
O=C(O)Cc1csc(-c2cccc(F)c2)n1,i,23.4%,i,10.9%,21.0%,12.9%
NNC(=O)c1ccc(COc2ccc3c(c2)CCC3)o1,i,?,i,5.6%,11.6%,-7.5%
CCOC(=O)c1c(C)[nH]c(C(=O)COC(=O)CNC(=O)c2ccc(Cl)cc2)c1C,i,2.5%,4.11µM*,-25.4%,?,1.1%
CN1C(=O)/C(=N\OC(=O)c2ccccc2Cl)c2ccccc21,i,12.2%,i,23.1µM*,23.1µM*,21.7%
CN(Cc1ccccc1)c1nc(-c2ccc([N+](=O)[O-])cc2)nc2ccccc12,i,-3.3%,i,18.4µM*,?,1.5%
NC(=O)SCC(=O)Nc1ccc(Cl)c(Cl)c1,i,?,i,9.2µM*,23.1µM*,-19.5%
O=c1cc(-c2cccc(Br)c2)nc(-c2ccccc2F)o1,i,11.1%,i,25.9µM*,18.4µM*,-1.0%
CCCc1nc(SCC(=O)N2CCCc3ccccc32)c2c(=O)n(C)c(=O)n(C)c2n1,?,2.2%,i,25.9µM*,23.1µM*,1.9%
Cc1ccc(Cn2c(=O)n(-c3ccc(C)c(C)c3)c(=O)c3c(C)c(C)sc32)cc1,i,/,?,?,?,/
COc1ccc(OC)c(C2CC(=O)c3c([nH]c(C(=O)OCC4CCCCC4)c3C)C2)c1 (centres undefined),i,/,i,20.6µM*,?,/
Cc1ccc(NC(=S)NC2CCCCC2)cc1S(=O)(=O)N(C)C,i,-16.0%,i,?,?,1.6%
Cn1cc([N+](=O)[O-])c(C(=O)Nc2ccc(-c3nc4ccccc4o3)cc2)n1,18.4µM*,?,11.6µM*,-4.9%,-12.4%,?
Cc1c(Nc2scc(-c3ccccc3)[n+]2-c2ccccc2)c(=O)n(-c2ccccc2)n1C,?,-7.4%,?,?,20.6µM*,0.2%
COCCN1Cc2cccc(C(=O)NCc3ccc4c(c3)OCO4)c2C1=O,i,14.1%,4.11µM*,0.1%,8.3%,2.9%
Cc1csc(N/N=C/c2ccc(O)c([N+](=O)[O-])c2)n1,i,1.5%,?,18.4µM*,25.9µM*,7.7%
SMILES,KB-3-1 tox,HT1080 IDH1KD tx,KB-V1 cytotox,DT40 TDP1 CPT,TDP1 cell noCPT,HT1080NT lethal
O=S(=O)(c1ccccc1)N1CCN(C/C=C/c2ccccc2)CC1,i,-21.4%,i,-19.4%,3.0%,-12.2%
Cc1ccc(C(=O)c2cn(Cc3ccc(F)cc3)c3nc(C)ccc3c2=O)cc1,i,/,i,16.4µM*,23.1µM*,/
COc1ccc(NC(=O)CSc2nnc(C3CCCCC3)n2N)c(OC)c1,i,11.6%,i,-3.5%,11.7%,6.3%
Cc1cnc(CNc2ncncc2-c2ccccc2C#N)cn1,/,/,/,2.8%,0.3%,/
COc1ccc(C(=O)CC(=O)c2ccc(C(C)(C)C)cc2)cc1,i,-17.4%,?,?,?,1.1%
CN1CCN(C2(CNC(=O)c3ccc(C(C)(C)C)cc3)CCCCC2)CC1,/,/,/,?,16.4µM*,/
CCOC(=O)C1CCCN(C(=O)COc2ccc(C(C)(C)C)cc2)CC1 (centres undefined),i,-3.0%,i,20.6µM*,14.6µM*,-3.0%
N#CCSc1ccccc1NC(=O)COC(=O)CCN1C(=O)C2CC=CCC2C1=O (centres undefined),i,4.1%,i,4.6%,-0.2%,4.1%
CCn1cc(CN2CCOc3ccc(C(O)C4CCCCC4)cc3C2)c(C)n1 (centres undefined),/,/,/,-9.0%[9.04 µM],?,/
Cc1ccc(C(=O)CNc2ccc(C)cc2C)cc1,i,14.0%,i,23.1µM*,16.4µM*,7.8%
Cc1cc(C)cc(N(CCC#N)C(=O)COC(=O)c2nc3nc(C)cc(C)n3n2)c1,i,-3.6%,i,-1.8%,3.7%,-5.1%
CCCCN(CCCNC(=O)c1c(C)oc2nc[nH]c(=O)c12)Cc1ccccc1,i,/,i,6.9%,?,/
CCN(CC)c1ccc(C(=O)NCc2ccc3c(c2)CCN3C(C)=O)cc1,/,/,/,-3.0%,-20.6%,/
Cc1cc(C[n+]2ccccc2)c2nsnc2c1,?,-23.0%,i,?,22.4µM*,?
Nc1ccccc1SCC1CSc2nc3ccccc3c(=O)n21 (centres undefined),i,1.4%,i,-12.6%,-12.3%,9.6%
CC(CC(=O)Nc1ccc(F)cc1)S(=O)(=O)c1cc2c3c(c1)CCN3C(=O)CC2 (centres undefined),i,/,i,-22.3%,-20.9%,/
COc1ccc(S(=O)(=O)Nc2cc3c4c(c2)CCN4C(=O)CC3)cc1,i,-17.9%,i,-18.1%,1.0%,-14.8%

# Assay outcomes: PubChem, National Center for Advancing Translational Sciences (NCATS)
